Source: the supplement of paper PMC7411640
Counter-ions that a name gives are not always drawn.

system: MDA-MB-468; assay: phospho-S6 immunofluorescence (DAPI-normalised), per-plate z-score; higher = higher phospho-S6 signal (less pathway suppression); settings: co-treatment: GDC0941 450 nM; 24 h
Experimental: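 GPCR-targeted compound library (MedChemExpress HY-L006) tested on MDA-MB-468 PTEN-null TNBC cells in 384-well plates at 0.1, 1 or 10 uM, combined with vehicle, GDC0941 450 nM or lapatinib 1 uM, for 24 h. Phospho-S6 (S240/244) immunofluorescence normalised to DAPI and expressed as a per-plate z-score; values are the mean of biological triplicates.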

| Compound | phospho-S6 immunofluorescence (z-score) |
| --- | --- |
| O=C(c1ccc(OCCCc2c[nH]cn2)cc1)C1CC1 [Ciproxifan (maleate)] (compound 10 µM) | -0.58 |
| CC(C)(Cc1ccc2ccccc2c1)NC[C@@H](O)COc1cccc(Cl)c1C#N [NPS-2143 (hydrochloride)] (compound 10 µM) | -6 |
| CC(=O)Oc1cc2c(s1)CCN(C(C(=O)C1CC1)c1ccccc1F)C2 (stereo unspecified) [Prasugrel] (compound 10 µM) | -1.29 |
| COCCCN1CCC(NC(=O)c2cc(Cl)c(N)c3c2OCC3)CC1 [Prucalopride] (compound 10 µM) | 0.54 |
| CCOc1ccccc1OCCN[C@H](C)Cc1ccc(OC)c(S(N)(=O)=O)c1 [Tamsulosin] (compound 10 µM) | -1.32 |
| C#CCOc1ccc2c(c1)c(-c1ccc(C(C)C)cc1)nc(=O)n2C(C)C [Calcium-Sensing Receptor Antagonists I] (compound 10 µM) | -3.51 |
| O=C1O[C@]2(CC[C@H](C(=O)Nc3ccn(-c4ccccc4F)n3)CC2)c2cnccc21 (compound 10 µM) | 0.73 |
| CN1CCN2c3ncccc3Cc3ccccc3C2C1 (stereo unspecified) [Mirtazapine] (compound 10 µM) | 0.65 |
| CC1CCN(CC[C@H]2CCCN2S(=O)(=O)c2cccc(O)c2)CC1 (compound 10 µM) | 0.86 |

same assay, conditions: co-treatment: lapatinib 1 uM; 24 h

| Compound | phospho-S6 immunofluorescence (z-score) |
| --- | --- |
| CN1CCN(C2=Nc3ccccc3Oc3ccc(Cl)cc32)CC1 [Loxapine] (compound 10 µM) | -0.55 |
| Cc1[nH]cnc1CN1CCc2c(c3ccccc3n2C)C1=O [Alosetron (Hydrochloride)] (compound 10 µM) | -0.22 |
| OC[C@H]1O[C@@H](n2cnc3c(N[C@@H]4CCc5ccccc54)ncnc32)[C@H](O)[C@@H]1O (compound 10 µM) | 0.89 |
| CC[C@H](NC(=O)c1c(O)c(-c2ccccc2)nc2ccccc12)c1ccccc1 [Talnetant] (compound 10 µM) | 0.47 |
| C[C@@H](O[C@H]1OCCN(Cc2n[nH]c(=O)[nH]2)[C@H]1c1ccc(F)cc1)c1cc(C(F)(F)F)cc(C(F)(F)F)c1 [Aprepitant] (compound 10 µM) | -1.02 |
| CCc1c(C(=O)NCCc2ccc(N3CCCCC3)cc2)[nH]c2ccc(Cl)cc12 (compound 10 µM) | -0.3 |
| CC1(C)C(=O)N(CCN2CCC(C(=O)c3ccc(F)cc3)CC2)c2ccccc21 (compound 10 µM) | -0.77 |
| COc1cc(C(=O)NCc2ccc(OCCN(C)C)cc2)cc(OC)c1OC [Trimethobenzamide hydrochloride] (compound 10 µM) | 1.09 |
| CC(=O)OCC(=O)NCCCOc1cccc(CN2CCCCC2)c1 [Roxatidine (Acetate Hydrochloride)] (compound 10 µM) | 0.32 |
| COc1ccc(-c2oc3c(CC=C(C)C)c(O)cc(O)c3c(=O)c2O[C@@H]2O[C@@H](C)[C@H](O)[C@@H](O)[C@H]2O)cc1 [Baohuoside I] (compound 10 µM) | -5.94 |
| Cc1ccc(/C(=C\CN2CCCC2)c2cccc(/C=C/C(=O)O)n2)cc1 [Acrivastine] (compound 10 µM) | 0.6 |
| CCCCC[C@H](O)/C=C/[C@@H]1[C@@H](C/C=C\CCCC(=O)O)[C@@H](O)C[C@H]1O [Dinoprost (tromethamine salt)] (compound 10 µM) | -0.14 |
| NCCc1ccc(O)c(O)c1 [Dopamine (hydrochloride)] (compound 10 µM) | 0.53 |
| C[C@]12CCC(=O)C=C1CC[C@@H]1[C@@H]2CC[C@@]2(C)[C@H]1CC[C@]2(O)C(=O)CO [Cortodoxone] (compound 10 µM) | 1.37 |
| COc1cc2nc(C3CC3)nc(N3CCN(c4ccccc4OC)CC3)c2cc1OC (compound 10 µM) | -0.08 |
| CCNC(=O)[C@H]1O[C@@H](n2cnc3c(N)nc(NCCc4ccc(CCC(=O)O)cc4)nc32)[C@H](O)[C@@H]1O (compound 10 µM) | 1.28 |
| O=C(O)CCc1ccc(NCc2cccc(Oc3ccccc3)c2)cc1 (compound 10 µM) | 0.32 |
| CN(C)CCCN1c2ccccc2Sc2ccccc21 [Promazine (hydrochloride)] (compound 10 µM) | -1.25 |
| CN(C)CCC(c1ccc(Cl)cc1)c1ccccn1 (stereo unspecified) [Chlorpheniramine (maleate)] (compound 10 µM) | -10.5 |

| Compound | phospho-S6 immunofluorescence (z-score) |
| --- | --- |
| O=C(O[C@@H]1C[C@@H]2C[C@H]3C[C@H](C1)N2CC3=O)c1c[nH]c2ccccc12 [Dolasetron] (compound 10 µM) | -0.11 |
| OCc1ccc(-c2nn(Cc3ccccc3)c3ccccc23)o1 [Lificiguat] (compound 10 µM) | 2.82 |
| CC(C)N(CCCCOCC(=O)O)c1cnc(-c2ccccc2)c(-c2ccccc2)n1 (compound 10 µM) | 1.89 |
| Cc1ccc(Sc2ccccc2N2CCNCC2)c(C)c1 [Vortioxetine] (compound 10 µM) | -7.7 |
| C[C@H](Cc1cc2c(c(C(N)=O)c1)N(CCCO)CC2)NCCOc1ccccc1OCC(F)(F)F [Silodosin] (compound 10 µM) | -0.02 |
| COCCCN1CCC(NC(=O)c2cc(Cl)c(N)c3c2OCC3)CC1 [Prucalopride (succinate)] (compound 10 µM) | -0.3 |
| C=CCc1ccccc1OCC(O)CNC(C)C (stereo unspecified) [Alprenolol (hydrochloride)] (compound 10 µM) | -0.09 |
| O=C(CCCN1CC=C(n2c(=O)[nH]c3ccccc32)CC1)c1ccc(F)cc1 [Droperidol] (compound 10 µM) | 0.16 |
| N=C(N)NCCC[C@@H](NC(=O)[C@@H]1CCCN1C(=O)[C@@H]1CSSCCC(=O)N[C@@H](Cc2ccc(O)cc2)C(=O)N[C@@H](Cc2ccccc2)C(=O)N[C@@H](CCC(N)=O)C(=O)N[C@@H](CC(N)=O)C(=O)N1)C(=O)NCC(N)=O [Desmopressin (Acetate)] (compound 10 µM) | -0.21 |
| O=C(c1ccc(OCCCc2c[nH]cn2)cc1)C1CC1 [Ciproxifan (maleate)] (compound 10 µM) | -0.62 |
| CC(C)(Cc1ccc2ccccc2c1)NC[C@@H](O)COc1cccc(Cl)c1C#N [NPS-2143 (hydrochloride)] (compound 10 µM) | -12.2 |
| CC(=O)Oc1cc2c(s1)CCN(C(C(=O)C1CC1)c1ccccc1F)C2 (stereo unspecified) [Prasugrel] (compound 10 µM) | 1.92 |
| COCCCN1CCC(NC(=O)c2cc(Cl)c(N)c3c2OCC3)CC1 [Prucalopride] (compound 10 µM) | 0 |
| CCOc1ccccc1OCCN[C@H](C)Cc1ccc(OC)c(S(N)(=O)=O)c1 [Tamsulosin] (compound 10 µM) | 0.1 |
| C#CCOc1ccc2c(c1)c(-c1ccc(C(C)C)cc1)nc(=O)n2C(C)C [Calcium-Sensing Receptor Antagonists I] (compound 10 µM) | -4.39 |
| O=C1O[C@]2(CC[C@H](C(=O)Nc3ccn(-c4ccccc4F)n3)CC2)c2cnccc21 (compound 10 µM) | -0.47 |
| CN1CCN2c3ncccc3Cc3ccccc3C2C1 (stereo unspecified) [Mirtazapine] (compound 10 µM) | 0.99 |
| CC1CCN(CC[C@H]2CCCN2S(=O)(=O)c2cccc(O)c2)CC1 (compound 10 µM) | 0.2 |
